Reference: publication PMC3315485, “Probing the Informational and Regulatory Plasticity of a Transcription Factor DNA–Binding Domain”
Substitutions are numbered along the chain they refer to.

Columns and labels:
Experiment in all cases: MITOMI; MITOMI, 295 K (22 C); buffer, salt and pH not stated in the material; high values mean tight binding
Settings in all cases: protein: ivt; label: fluorescent; dsDNA, one strand shown
MarA RQR = target: T1, MarA RQR (Escherichia coli, UniProt P0ACH5 1-127, W40R)
T1 sequence: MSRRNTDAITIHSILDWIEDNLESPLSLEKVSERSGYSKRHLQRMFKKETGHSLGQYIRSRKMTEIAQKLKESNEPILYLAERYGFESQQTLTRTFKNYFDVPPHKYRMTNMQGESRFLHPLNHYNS
Method in brief: (§1)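 Association constants were determined by MITOMI and are expressed for each site relative to the site with the highest affinity for the same protein variant. The MarA protein variants were made with the RTS E. coli HY kit by in vitro transcription and translation and labelled through addition of tRNA-lys-bodipy-fl. Testing covered 64 synthesized mar binding site variants, with fluorescence read on Genepix at 295K.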

MarA RTR = target: T2, MarA RTR (Escherichia coli, UniProt P0ACH5 1-127, W40R;Q43T)
T2 sequence: T1 sequence with Q43T
Method in brief: as §1

MarA SAR = target: T3, MarA SAR (Escherichia coli, UniProt P0ACH5 1-127, W40S;Q43A)
T3 sequence: T1 sequence with R40S, Q43A
Method in brief: as §1

MarA TRR = target: T4, MarA TRR (Escherichia coli, UniProt P0ACH5 1-127, W40T;Q43R)
T4 sequence: T1 sequence with R40T, Q43R
Method in brief: as §1

Q: What does the source list for ATGTTCCGTTTTGCTAAAT?
A: binding signal (MarA RQR): 0.16 Ka relative to the best site of the variant; binding signal (MarA RTR): 0.207 Ka relative to the best site of the variant; binding signal (MarA SAR): 0.254 Ka relative to the best site of the variant; binding signal (MarA TRR): 0.449 Ka relative to the best site of the variant
